# TRb SRC2 PPI – qHTS for Inhibitors of the Interaction of Thyroid Hormone Receptor and Steroid Receptor Coregulator 2 | Thyroid hormone receptor beta (Homo sapiens), P10828 | TRbeta-SRC2 peptide binding, fluorescence polarization; receptor liganded with 1 µM T3 | Potency, µM (series often up to 106 µM), for the others: at the top dose activity change, negative = inhibition, most hits filed as inhibitors | hit rate 0.065% among 280,000;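 further: plate controls were bound peptide for no effect and peptide without receptor for full effect; nearly all actives have a fitted effect of over 50% in size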
# Target sequence (P10828 whole entry, looked up): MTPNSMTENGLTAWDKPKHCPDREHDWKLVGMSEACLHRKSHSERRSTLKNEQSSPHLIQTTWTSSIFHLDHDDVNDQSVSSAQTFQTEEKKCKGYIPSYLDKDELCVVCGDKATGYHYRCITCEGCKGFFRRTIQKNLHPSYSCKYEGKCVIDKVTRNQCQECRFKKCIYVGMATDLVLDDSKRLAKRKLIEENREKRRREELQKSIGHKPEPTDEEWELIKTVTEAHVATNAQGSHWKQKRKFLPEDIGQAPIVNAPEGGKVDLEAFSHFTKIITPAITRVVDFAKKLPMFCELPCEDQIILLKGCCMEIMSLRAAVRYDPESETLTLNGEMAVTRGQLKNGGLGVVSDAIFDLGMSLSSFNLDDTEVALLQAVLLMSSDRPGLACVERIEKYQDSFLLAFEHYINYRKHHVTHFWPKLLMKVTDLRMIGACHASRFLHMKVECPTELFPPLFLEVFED
#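 TRb LBD 0.6 uM + Texas Red SRC2 peptide 20 nM, 1 uM T3, Tris buffer w/ 5% DMSO; compound pinned, 5 h RT; FP read ex 555/em 632; normalized to unbound and bound controls.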
# TexasRed fluor – Total Fluorescence Counterscreen for Inhibitors of the Interaction of Thyroid Hormone Receptor and Steroid Receptor Coregulator 2; TRb/SRC2 Texas Red total fluorescence interference; Potency, µM (series often up to 106 µM), without a hit: at the highest dose fluorescence change, negative = quenching; hit rate 0.29% among 280,000; AID 1479, 2009; active means well fitted curve in either direction with a large enough effect; inconclusive means small, poorly fitted or top-dose-only effect
#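 Human TRβ ligand-binding domain (0.6 uM) and Texas Red SRC2 peptide (20 nM) in Tris buffer with 1 uM T3 and 5% DMSO were incubated with pinned compound for 5 hr at ambient temperature. Total fluorescence was computed as S + 2P (555/632 nm).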
# Tau fibril ThT – qHTS for Inhibitors of Tau Fibril Formation, Thioflavin T Binding; recombinant tau K18 P301L, heparin-induced fibrillization, ThT fluorescence; Potency, µM (titrated, usually from 57.4 µM), inactives show top-dose activity, negative = inhibition, most hits filed as inhibitors; hit rate 2.1% among 270,000; further: nearly all actives have a fitted effect of over 55% in size
# Target sequence (P10636 561-689 P618L limits assumed): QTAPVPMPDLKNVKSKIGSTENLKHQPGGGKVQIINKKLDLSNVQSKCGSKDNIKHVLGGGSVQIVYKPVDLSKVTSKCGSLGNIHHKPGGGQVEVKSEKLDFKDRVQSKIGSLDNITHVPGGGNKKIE
#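 ThT emission at 510 nm, taken 1 hr after adding 30 uM dye, quantifies aggregates formed when 20 uM heparin acts on human tau K18 P301L for 6 hr at 37 C.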
# Tau fluor counter – Counterscreen qHTS for Inhibitors of Tau Fibril Formation, Fluorescence Polarization; tau K18 P301L Alexa594 fluorescence, heparin fibrillization; Potency, µM (series often up to 57.7 µM), for the others: at the top dose activity change, negative = decrease; hit rate 0.93% among 280,000; AID 1463, 2008; further: nearly all actives have a fitted effect of over 55% in size
#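 Human tau K18 P301L (15 uM unlabeled, 0.24 uM Alexa 594-labeled) in 100 mM sodium acetate pH 7 with 20 uM heparin, 6 hr at 37 C. ThT 30 uM added, 1 hr ambient; Alexa 594 FP and total fluorescence read at 555/632 nm.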
# Tau fibril FP – qHTS for Inhibitors of Tau Fibril Formation, Fluorescence Polarization; Microtubule-associated protein tau (Homo sapiens), P10636; Potency, µM (series often up to 57.7 µM), for the others: at the highest dose activity, negative = inhibition, actives largely listed as inhibitors; K18 P301L tau heparin fibrillization, Alexa594 FP, 6 h; hit rate 0.39% among 280,000; further: nearly all actives have a fitted effect of over 55% in size
#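 Steps: dispense K18 P301L tau (15 uM plus 0.24 uM Alexa 594 tracer, final) in pH 7 sodium acetate; add compound; add heparin (20 uM final); incubate 6 hr, 37 C; add ThT (30 uM final); after 1 hr ambient, read FP.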
# * hit, by the source's call; ? = inconclusive; / = not tested or not shown; [ ] = another dose, or the depositor's remark. Compounds with a hit are over-represented: about 3% of the library has one in this group of screens. Unless noted, the call rests on the fitted dose curve; in most records, active means well fitted curve in the direction sought with a large enough effect; inconclusive means small, poorly fitted or top-dose-only effect, or another doubt; inactive means no such curve, though single readings can be large; an effect the other way counts as inactive or inconclusive. Unless noted, on the % scale 0 is the no-effect control and ±100 the full control effect; potency means the concentration at half of the fitted maximal effect.
SMILES,TRb SRC2 PPI,TexasRed fluor,Tau fibril ThT,Tau fluor counter,Tau fibril FP
S=C(Nc1ccc2nsnc2c1)NC1CCCCC1,-11.5%,-5.4%,28.2µM*,?,?
COc1ccc(N=C2NC(=O)/C(=C\C=C\c3ccco3)S2)cc1,2.4%,-27.1%,8.91µM*,?,?
O=C(CCc1ccccc1)NCc1ccc2c(c1)CCN2C(=O)c1ccc(Cl)cc1,-2.3%,5.7%,-14.9%,-10.4%,-3.9%
C=C1NC(=O)c2cc(CN(C)c3ccc(C(=O)N[C@@H](CCC(=O)O)C(=O)O)s3)ccc2N1,5.8%,-2.3%,/,/,/
CN(C)S(=O)(=O)c1cccc(C(=O)Nc2cc(Cl)cc(Cl)c2)c1,4.8%,-3.9%,-13.5%,?,?
Nc1ncc(N=Nc2cc(C(=O)O)ccc2Cl)s1,19.1%,70.8µM*[quencher],14.1µM*,-27.7%,?
O=C1N/C(=N/NC(=O)c2cccc3ccccc23)S/C1=C\c1ccccc1OCc1ccccc1,-1.6%,-4.4%,?,-29.0%,0.6%
CN(C)c1ccc(C(=S)NCc2ccco2)cc1,-2.9%,-6.5%,10µM*,?,-15.1%
CC(NC(=O)c1sc2cc([N+](=O)[O-])ccc2c1Cl)C(C)(C)C (stereo unspecified),-0.1%,-4.1%,22.4µM*,-26.4%,?
Cc1ccc2[nH]c(CSc3nnc(NC(=O)COc4ccccc4Cl)s3)cc(=O)c2c1,-4.9%,-1.0%,-5.0%,-11.7%,?
Cc1cc([N+](=O)[O-])ccc1NC(=O)c1ccco1,0.8%,2.3%,9.9%,6.6%,-6.8%
Cc1[nH]c2ccccc2c1/C=N/NC(=O)c1cccs1,-0.9%,-4.7%,11.2µM*,17.8µM*[quencher],9.7%
CCOc1cc(C#N)c(NC(=O)c2ccc(OC)c(S(=O)(=O)N3CCN(c4ccccc4)CC3)c2)cc1OCC,0.4%,0.9%,3.1%,-27.9%,?
CC(=O)Nc1ccc(-c2csc(NNC(=O)c3ccc(C)cc3)n2)cc1,1.4%,-2.2%,11.2µM*,?,?
O=C(COc1ccccc1F)Nc1ccccc1C(=O)OCc1cc(=O)n2nc(C3CC3)sc2n1,1.3%,-0.1%,6.2%,4.9%,6.1%
COc1ccc(NC(=O)Cn2nnc(C(=O)NCc3ccccc3Cl)c2N)cc1Cl,5.5%,-8.7%,1.5%,-5.3%,-12.6%
C#CC(C)OC(=O)Nc1cccc(Cl)c1 (stereo unspecified),0.4%,-2.0%,/,/,/
N#CC1=C(N)NC(SCC(=O)c2ccc(Cl)cc2)=C(C#N)C12CCCC2,-3.1%,0.9%,?,15.8µM*[quencher],14.3%
NNc1nc2c(F)cccc2s1,7.2%,-21.9%,15.8µM*,17.8µM*[quencher],?
COc1ccc(-n2c(C)cc(/C=N/Nc3nnc(C)n3N)c2C)cc1,0.1%,-1.6%,28.2µM*,-27.3%,?
Cc1ccc(NC(=O)c2c(Nc3ccccc3C)sc(C(=O)c3ccccc3)c2N)cc1,3.9%,3.1%,-15.8%,?,2.4%
COc1cccc(C2CC(=O)N3CN(c4cccc(Cl)c4C)CSC3=C2C#N)c1OC (stereo unspecified),3.3%,-3.2%,28.2µM*,?,31.6µM*
COc1ccc(NC(=O)C2CCN(C(=O)c3sc4nc[nH]c(=O)c4c3C)CC2)cc1Cl,0.8%,-0.1%,-6.6%,-12.3%,-1.7%
COCCNC(=O)C1CCN(C(=O)c2cc3sccc3n2Cc2ccc(Cl)cc2)CC1,-6.3%,28.2µM*[quencher],-16.5%,-29.5%,-2.1%
COc1cccc(NC(=O)Cn2c(=O)n(-c3ccc(Cl)cc3)c(=O)c3oc4ccccc4c32)c1,-3.0%,-2.0%,?,-25.3%,-11.3%
SMILES,TRb SRC2 PPI,TexasRed fluor,Tau fibril ThT,Tau fluor counter,Tau fibril FP
OC[C@H]1O[C@@H](n2cnc3c(Nc4ccccc4)ncnc32)[C@H](O)[C@H]1O,3.7%,-2.9%,-7.4%,-11.8%,-0.8%
NC[C@@H]1O[C@@H](O[C@H]2[C@H](O)[C@@H](O[C@@H]3O[C@@H](CO)[C@H](O)[C@@H](N)[C@@H]3O)[C@H](N)C[C@@H]2N)[C@@H](O)[C@H](O)[C@H]1O,6.4%,4.0%,-13.8%,-22.3%,-19.8%
CCOC(=O)C1=C(CC)Nc2ccccc2N=C1NC(=O)Nc1ccc(Cl)c(Cl)c1,4.7%,-0.3%,?,?,12.6µM*
O=C(Nc1ccncc1)Nc1ccc(F)c(Cl)c1,-2.7%,-0.9%,6.7%,?,?
CN1C(=O)CS/C1=N\NC(=O)COc1cccc2cccnc12,-1.1%,2.7%,10µM*,11.9%[2.34 µM],-7.4%
COc1ccc2nc(NNC(=O)c3cc(=O)c4ccccc4o3)sc2c1,3.7%,-2.1%,4.47µM*,?,-19.7%
COc1cccc(C(=O)Nc2nc3nc(C)c(Cc4ccccc4)c(=O)n3[nH]2)c1,-4.7%,-0.1%,2.5%,3.6%,-6.4%
COCOc1c2c(c(OCOC)c3c(OCOC)cccc13)/C(=N/N[S+](=O)([O-])c1ccc(C)cc1)C1=C2CCCC1,-2.4%,-2.1%,-4.4%,-13.2%,-1.8%
CNc1ccc(/C=C/C(=O)c2cccc3ccccc23)cc1[N+](=O)[O-],2.0%,-0.5%,6.31µM*,-23.8%,8.1%
CCOc1ccc(-n2c(C)cc(/C=N/Nc3nc(C)cc(=O)[nH]3)c2C)cc1,-0.4%,-0.7%,?,?,-0.6%
CN(C)c1ccc(/C=N/Nc2ccc(-n3ccnc3)nn2)cc1,4.2%,-3.3%,5.01µM*,?,-9.4%
N#C/C(=C/c1cccs1)c1nc2ccccc2[nH]1,-2.6%,-0.3%,-14.5%,-4.3%,-4.5%
CCOc1ccc(N(C)S(=O)(=O)c2ccc(C)c(C(=O)OCC(=O)c3c[nH]c4ccccc34)c2)cc1,6.8%,0.4%,2.7%,?,8.91µM*
O=C(Nc1ccc(N2CCOCC2)cc1)c1cc2ccccc2o1,0.8%,-9.1%,5.62µM*,-27.3%,1.7%
Cc1ccc(N2CCN(c3ccc(NCc4nc5ccccc5n4C)cc3)CC2)cc1,-6.6%,-4.0%,2.51µM*,?,-14.0%
Cc1ccc(N=C2NC(=O)/C(=C\c3ccco3)S2)cc1,1.3%,-11.3%,?,-27.4%,6.2%
CCN1/C(=C/c2cc[n+](C)cc2)C=Cc2cc(C)ccc21,1.7%,-4.0%,8.91µM*,10.9%,-4.8%
CCc1ccccc1-n1nnc(-c2nsc(NC(=O)c3ccc(C)c(C)c3)n2)c1C,0.6%,0.9%,5.5%,-10.8%,?
COc1ccc(-c2nc3scc(CCNC(=O)c4cccc(Br)c4)n3n2)cc1,5.6%,0.2%,-0.5%,-28.2%,-1.3%
